Experimental data: PubChem BioAssay AID862 (The Scripps Research Institute Molecular Screening Center, 2007)
Hit rate of the full screen: of about 190,000 compounds, about 1,700 (0.89%) were called active. For the sample, actives were picked, then their nearest neighbours and some compounds at random. A number with no mark means an inactive call.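 Rule for the calls: active = inhibition above the mean inhibition across all screened compounds plus 3 SD (cut at about 44% in these data); inactive = the rest.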

test: blockers of STAT3 transcriptional signaling – U3A cells, luciferase, luminescence, MLSCN library, primary screen (AID 862); conditions: IL-6 STAT3-luciferase reporter, at 5.5 µM, stronger effect = higher value;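 note: 0% = DMSO only wells and 100% = 100 µM nifuroxazide control wells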

SMILES | inhibition
O=C(CN1CCCC1=O)NCCc1ccccc1 | 3.6%
CN1CCN(c2cc(N3CCNCC3)ccc2[N+](=O)[O-])CC1 | -1.6%
CC1=CC(=Cc2sc3ccccc3[n+]2C)C=C(C)O1 | 81.6% (active)
Cc1c(C(=O)O)cccc1-n1c(C)cc(/C=C2\C(=O)NC(=O)N(c3ccc4c(c3)OCO4)C2=O)c1C | 2.2%
N#Cc1ccc(Cn2cc(C(=O)c3ccco3)c3ccccc32)cc1 | 10.3%
COc1ccc(C(=O)CC2C(=O)N(C)C(=O)N(C)C2=O)cc1 | 8.6%
O=C(CCCn1c(=O)[nH]c2cc(Cl)ccc2c1=O)N1CCC2(CC1)OCCO2 | 14.5%
Cc1nc2ccc(N3CCN(C)CC3)cc2nc1C | -6.4%
Cc1cccc(-n2c(O)c(/C=N/N3CCOCC3)c(=O)[nH]c2=S)c1 | -17.9%
COc1cccc(-c2nc3ccc(N4CCN(C)CC4)cc3[nH]2)c1 | 85.4% (active)
